From paper PMC4336329 (PLoS ONE, 2015)
Hit rate of the full screen: of about 310,000 compounds, about 14,000 (4.5%) showed an effect of 50% or more. The effect is printed as a negative number. The entries come from a sample that favours strong results as a whole.

Target: human ether-à-go-go-related gene (hERG) potassium channel (human, UniProt Q12809)
Test: primary screen, population patch clamp on CHO cells stably expressing hERG; higher = less effect of the substance
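Note: peak tail current of the secondary pulse compared with the same well before compound.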

Chain of human ether-à-go-go-related gene (hERG) potassium channel (Q12809 whole entry, looked up): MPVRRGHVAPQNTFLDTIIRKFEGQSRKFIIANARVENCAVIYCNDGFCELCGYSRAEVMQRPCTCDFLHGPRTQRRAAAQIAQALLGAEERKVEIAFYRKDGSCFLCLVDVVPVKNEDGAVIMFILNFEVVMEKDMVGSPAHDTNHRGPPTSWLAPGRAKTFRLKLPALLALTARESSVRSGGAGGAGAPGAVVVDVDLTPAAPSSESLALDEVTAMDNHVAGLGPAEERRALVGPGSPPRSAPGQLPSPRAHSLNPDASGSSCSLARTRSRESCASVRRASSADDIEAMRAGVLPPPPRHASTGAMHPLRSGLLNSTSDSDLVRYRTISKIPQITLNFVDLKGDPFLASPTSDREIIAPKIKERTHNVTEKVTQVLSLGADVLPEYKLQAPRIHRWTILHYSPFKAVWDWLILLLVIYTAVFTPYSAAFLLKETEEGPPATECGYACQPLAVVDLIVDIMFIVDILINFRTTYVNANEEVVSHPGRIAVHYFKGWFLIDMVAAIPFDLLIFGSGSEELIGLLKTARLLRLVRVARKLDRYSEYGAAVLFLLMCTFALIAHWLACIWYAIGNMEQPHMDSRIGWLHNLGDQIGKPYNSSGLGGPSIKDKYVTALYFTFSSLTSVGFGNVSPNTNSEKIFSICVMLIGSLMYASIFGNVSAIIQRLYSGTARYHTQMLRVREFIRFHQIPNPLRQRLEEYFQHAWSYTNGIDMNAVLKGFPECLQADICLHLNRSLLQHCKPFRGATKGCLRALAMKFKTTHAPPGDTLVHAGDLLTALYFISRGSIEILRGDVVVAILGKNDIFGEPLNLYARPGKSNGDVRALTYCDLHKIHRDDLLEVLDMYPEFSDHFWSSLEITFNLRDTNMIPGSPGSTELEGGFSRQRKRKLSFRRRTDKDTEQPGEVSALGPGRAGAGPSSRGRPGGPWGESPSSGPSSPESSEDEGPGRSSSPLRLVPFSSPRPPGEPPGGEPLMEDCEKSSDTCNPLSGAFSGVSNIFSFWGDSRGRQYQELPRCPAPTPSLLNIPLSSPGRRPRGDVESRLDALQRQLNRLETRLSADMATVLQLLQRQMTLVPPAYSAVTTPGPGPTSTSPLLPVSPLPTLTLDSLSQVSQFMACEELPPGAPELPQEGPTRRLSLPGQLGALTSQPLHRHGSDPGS

**Q.** How did the “hERG current change (%, negative = inhibition) at 10uM” value turn out when `Cc1ccc(CNC(=O)C2CCC(=O)N(CCc3ccccn3)C2)s1` (centres unmarked) was run?
**A.** Its value is 2.53%.

**Q.** How did the “hERG current change (%, negative = inhibition) at 10uM” value turn out when `Cc1ccc(S(=O)(=O)NC(C)(C)CN2CCNCC2)cc1` was run?
**A.** The value was -9.34%.

**Q.** For `COC(=O)C1=C(c2ccc(OC(F)(F)F)cc2)C[C@@H]2CC[C@H]1N2C(=O)N1CCC(O)CC1`, which “hERG current change (%, negative = inhibition) at 10uM” value is on record?
**A.** Its value is -36.2%.

**Q.** With `CCc1cc(=O)oc2c(CNCc3ccc(OC)cc3OC)c(O)c(Cl)cc12.Cl` as the compound, how does the “hERG current change (%, negative = inhibition) at 10uM” value read?
**A.** Its value is 13.3%.

**Q.** How did the “hERG current change (%, negative = inhibition) at 10uM” value turn out when `Clc1cccc(CSc2nnc(-c3ccccn3)n2Cc2ccco2)c1` was run?
**A.** The value was -35.7%.

**Q.** With `Cc1ccc(C(=O)Nc2cccc(C(F)(F)F)c2)cc1NC(=O)c1ccno1` as the compound, how does the “hERG current change (%, negative = inhibition) at 10uM” value read?
**A.** Its value is -67%.

**Q.** For `COc1ccc(N2CCN(S(=O)(=O)c3ccc4c(c3)N(C(C)=O)CCO4)CC2)cc1`, which “hERG current change (%, negative = inhibition) at 10uM” value is on record?
**A.** Its value is -18.4%.

**Q.** For `COc1ccc(NC(=O)C(C)Sc2ccccc2)cc1` (centres unmarked), which “hERG current change (%, negative = inhibition) at 10uM” value is on record?
**A.** The value was 1.14%.

**Q.** `COc1ccc(C(=O)C2CCCN(C(=O)CSC)C2)cc1OC` (centres unmarked) was tested. Which “hERG current change (%, negative = inhibition) at 10uM” value did it give?
**A.** The value was 8.85%.

**Q.** Which “hERG current change (%, negative = inhibition) at 10uM” value does the source give for `CCCCCCn1nc(C(=O)N(CCOC)c2c(N)n(CCCC)c(=O)[nH]c2=O)c2ccccc2c1=O` here?
**A.** The value was -1.87%.

**Q.** Which “hERG current change (%, negative = inhibition) at 10uM” value does the source give for `O=C(CCN1CCN(c2ccccc2)CC1)Nc1ccc(Cl)cc1` here?
**A.** The value was -17.9%.

**Q.** `COc1ccc(N(CC(=O)Nc2ccccc2F)S(=O)(=O)c2ccc(OC)c(OC)c2)cc1` was tested. Which “hERG current change (%, negative = inhibition) at 10uM” value did it give?
**A.** The value was -24.2%.

**Q.** How did the “hERG current change (%, negative = inhibition) at 10uM” value turn out when `CS(=O)(=O)c1ccccc1C(=O)NCCC(c1ccccc1)c1ccccc1` was run?
**A.** Its value is -51.9%.

**Q.** With `O=C(NC1CCN(Cc2ccccc2)CC1)c1ccc(Oc2cc(Cl)cc(Cl)c2)o1` as the compound, how does the “hERG current change (%, negative = inhibition) at 10uM” value read?
**A.** Its value is -6.95%.

**Q.** `C=CCn1c(O)c(C(CC)=Nc2cccc(C(=O)O)c2)c(=O)[nH]c1=O` was tested. Which “hERG current change (%, negative = inhibition) at 10uM” value did it give?
**A.** The value was 11.6%.

**Q.** With `Cc1cccc(CN2CCc3c(OCC(=O)NCc4ccco4)cccc3C2=O)c1` as the compound, how does the “hERG current change (%, negative = inhibition) at 10uM” value read?
**A.** Its value is -51.2%.

**Q.** Which “hERG current change (%, negative = inhibition) at 10uM” value does the source give for `O=C(c1ccco1)N1CCN(CC(O)COc2ccc3oc4ccccc4c3c2)CC1` (centres unmarked) here?
**A.** Its value is -66.4%.

**Q.** Which “hERG current change (%, negative = inhibition) at 10uM” value does the source give for `O=C(N=C1SC2CS(=O)(=O)CC2N1c1ccc(F)cc1F)C1CC1` (centres unmarked) here?
**A.** The value was 2.47%.

**Q.** How did the “hERG current change (%, negative = inhibition) at 10uM” value turn out when `CCCc1cc(=O)[nH]c(SCC(=O)NN(c2ccccc2)c2ccccc2)n1` was run?
**A.** Its value is -1.04%.

**Q.** Which “hERG current change (%, negative = inhibition) at 10uM” value does the source give for `COc1cc2c(cc1OC)-c1c(OC)c(OC)cc3ccnc(c13)C2=O` here?
**A.** Its value is -30.7%.

**Q.** Which “hERG current change (%, negative = inhibition) at 10uM” value does the source give for `O=C(CCCC(=O)c1ccc(F)cc1)c1ccc(F)cc1` here?
**A.** Its value is -25.8%.

**Q.** `CCNC(=S)NCc1ccc(F)cc1` was tested. Which “hERG current change (%, negative = inhibition) at 10uM” value did it give?
**A.** The value was 5.03%.

**Q.** With `Cc1cccc(N2CCN(C(=O)CCCSc3nc4ccccc4[nH]3)CC2)c1C` as the compound, how does the “hERG current change (%, negative = inhibition) at 10uM” value read?
**A.** Its value is -17.4%.

**Q.** How did the “hERG current change (%, negative = inhibition) at 10uM” value turn out when `O=C(NCCc1ccccc1)c1cccc(S(=O)(=O)N2CCCCC2)c1` was run?
**A.** The value was 5.18%.

**Q.** `C=CCn1c(SCC(=O)N(C)C2CCS(=O)(=O)C2)nc2ccccc2c1=O` (centres unmarked) was tested. Which “hERG current change (%, negative = inhibition) at 10uM” value did it give?
**A.** Its value is -50%.

**Q.** With `Nc1cccc(C(=O)Nc2ccco2)c1` as the compound, how does the “hERG current change (%, negative = inhibition) at 10uM” value read?
**A.** The value was -2.33%.
